Bioassay records deposited in PubChem by National Center for Advancing Translational Sciences (NCATS).
TDP1 cell CPT: qHTS for Inhibitors of human tyrosyl-DNA phosphodiesterase 1 (TDP1): qHTS in cells in presence of CPT; chicken DT40 Tdp1-/-;hTDP1 cells + 20 nM CPT, ATP luminescence, 48 h; 420,000 tested, 12% active; Potency, µM (doses to about 46.2 µM), usual class: inhibitors; note: nearly all actives have a fitted effect of over 55% in size
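Chicken DT40 Tdp1-/- cells complemented with human TDP1, 400 cells/well, exposed to compounds plus 20 nM camptothecin for at least 48 h at 37 C; viability read as ATP content by CellTiter-Glo luminescence.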
ASM inhibitor: Inhibitors of Secretory Acid Sphingomyelinase (S-ASM): qHTS. Sphingomyelin phosphodiesterase (Homo sapiens), P17405. placental ASM, HMU-PC fluorogenic substrate, 60 min. Potency, µM (series often up to 57.5 µM), most hits filed as inhibitors. 340,000 tested, 0.006% active
Target sequence (P17405 47-631 limits assumed): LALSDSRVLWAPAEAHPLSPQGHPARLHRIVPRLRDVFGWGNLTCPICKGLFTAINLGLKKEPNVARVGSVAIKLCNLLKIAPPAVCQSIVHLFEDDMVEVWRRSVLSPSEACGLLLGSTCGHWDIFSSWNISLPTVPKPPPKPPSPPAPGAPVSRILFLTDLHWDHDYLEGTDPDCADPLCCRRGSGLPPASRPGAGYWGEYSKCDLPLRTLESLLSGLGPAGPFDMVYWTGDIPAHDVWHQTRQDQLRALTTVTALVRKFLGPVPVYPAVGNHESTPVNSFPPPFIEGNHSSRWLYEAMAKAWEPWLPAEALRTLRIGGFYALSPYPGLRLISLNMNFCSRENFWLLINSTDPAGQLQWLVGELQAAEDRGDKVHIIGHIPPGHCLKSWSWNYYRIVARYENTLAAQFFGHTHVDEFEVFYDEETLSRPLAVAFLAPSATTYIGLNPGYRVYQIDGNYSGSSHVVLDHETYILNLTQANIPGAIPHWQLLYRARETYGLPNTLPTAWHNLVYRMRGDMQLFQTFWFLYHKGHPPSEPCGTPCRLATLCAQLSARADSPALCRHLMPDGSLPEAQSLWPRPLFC
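HMU-PC0 cleavage (9 uM final) by human placental ASM, 60 min at 37 °C following 10 min compound exposure at RT; stopped at pH 10, fluorescence Ex 386/Em 447 nm.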
HepG2 tox: qHTS for Inhibitors of TGF-b: Cytotox Counterscreen; 410,000 tested, 0.76% active; Potency, µM (top dose mostly 46.1 µM), most hits filed as cytotoxic; HepG2 CAGA-GFP viability, ATP luminescence, 18 h
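CellTiter-Glo luminescence gave cytotoxicity after 18 hours at 37 degrees C. The cells were HepG2 CAGA-GFP in 1% FBS DMEM, stimulated with 500 pg/mL TGF-beta after compound addition. %Activity was normalised to no-cell wells (complete cell-killing) and DMSO (no toxicity), and curves were fitted and classified.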
IL-1B inflam inh: qHTS for Inhibitors of Inflammasome Signaling: IL-1-beta AlphaLISA Primary Screen | THP-1 LPS/ATP IL-1B secretion, AlphaLISA, 16 h; hits give low values | activity change, % at 57.5 µM | 360,000 tested, 4.7% active | AID 743279, 2014; in the data active = activity change below about -50%; inconclusive = mostly about -30% to -49%
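Secreted IL-1B measured by AlphaLISA bead assay after 16 h compound exposure of THP-1 cells; compounds (final up to 57.5 uM) added 1 h before LPS (250 ng/mL) and ATP (1.25 mM) stimulation; lower signal means less secretion.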
TDP1 cell noCPT: qHTS for Inhibitors of human tyrosyl-DNA phosphodiesterase 1 (TDP1): qHTS in cells in absence of CPT | 420,000 tested, 15% active | DT40 Tdp1-/- hTDP1 cells, no CPT, ATP luminescence, 48 h | Potency, µM (top dose mostly 46.2 µM), actives largely listed as inhibitors; note: nearly all actives have a fitted effect of over 55% in size
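Luminescent ATP content (CellTiter-Glo) served as the growth readout. Knockout chicken DT40 cells expressing human TDP1 were exposed to compounds without camptothecin for a minimum 48 hr at 37 °C.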
TGFb SMAD3 inh: qHTS for Inhibitors of TGF-b; AID 588855, 2011; 410,000 tested, 1.2% active; HepG2 CAGA-GFP TGF-b/SMAD3 reporter, GFP fluorescence, 18 h; TGF-beta stimulated, 500 pg/mL final; Potency, µM (highest dose often 46.1 µM), most hits filed as inhibitors; note: nearly all actives have a fitted effect of over 65% in size
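HEPG2 CAGA-GFP cells (1000/well, DMEM with 1% FBS) were pre-incubated 2 h at 37 degrees C, given compound by pin tool, then stimulated with TGF-beta at 500 pg/mL final for 18 h before per-cell GFP fluorescence imaging.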
Of the large screens only hits and unclear results are named; the others gave an inactive call. Compounds with a hit are over-represented: about 19% of the library has one in this group of screens. Unless noted, calls come from the whole dose curve; as a rule, active = well fitted curve in the direction sought with a large enough effect; inconclusive = small, poorly fitted or top-dose-only effect, or another doubt; inactive = no such curve, though single readings can be large; an effect the other way counts as inactive or inconclusive.

COc1ccc(-c2csc(NC(=O)CSCC(=O)Nc3cc(C)on3)n2)cc1OC	TDP1 cell CPT inconclusive, TDP1 cell noCPT inconclusive
Cc1cc(=O)oc2cc(OCC(=O)Nc3ccc(F)cc3F)ccc12	none
S=C(NCCCc1ccccc1)NC1CCCCC1	TDP1 cell CPT inconclusive, IL-1B inflam inh -89, TDP1 cell noCPT inconclusive, TGFb SMAD3 inh inconclusive
Cn1nc(C(C)(C)C)cc1C(=O)O	none
Cc1ccc(-c2cccc(C3CC=CC4C3C(=O)N(Cc3ccccc3)C4c3ccc(C(F)(F)F)cc3)c2)cc1 (stereo not given)	TDP1 cell CPT 13µM, TDP1 cell noCPT 13µM
Cc1ccc2nc(N(CCN(C)C)C(=O)c3ccc4c(c3)OCCO4)sc2c1	none
Cc1cccnc1C(NC(=O)C1CCN(Cc2ccc(Cl)cc2)CC1)c1ccccc1 (stereo not given)	TDP1 cell CPT 16.4µM, IL-1B inflam inh inconclusive, TDP1 cell noCPT 16.4µM (no result: ASM inhibitor)
O=C(Nc1ccc(Cl)cc1)Nc1cccnc1	TDP1 cell CPT 16µM, TDP1 cell noCPT inconclusive
O=C(CSc1c2c(nc3ccc(Cl)cc13)CCCC2)N1CCN(c2ccc(Cl)cc2)CC1	TDP1 cell CPT 12µM, TDP1 cell noCPT 16µM (no result: ASM inhibitor, IL-1B inflam inh)
COc1ccc(-c2nc3cnc(N4CCOCC4)nc3n(C[C@H]3CCCO3)c2=O)cc1	none (no result: ASM inhibitor, HepG2 tox, IL-1B inflam inh, TGFb SMAD3 inh)
O=C(CCCCC(=O)Sc1ccccc1)Sc1ccccc1	TDP1 cell CPT inconclusive, IL-1B inflam inh -95.8, TDP1 cell noCPT inconclusive
CCCOc1ccc(Cc2c(Cl)nc(SC)nc2N(C)C)cc1	TDP1 cell CPT inconclusive, TDP1 cell noCPT 15µM, TGFb SMAD3 inh inconclusive
CCCCCC(=O)N(Cc1ccccc1)c1c(N)n(CCOC)c(=O)[nH]c1=O	none
O=C(C1CC1)N1CCC(c2nc(-c3ccc(S(=O)(=O)N4CCCC4)cc3)no2)CC1	TDP1 cell CPT inconclusive, TDP1 cell noCPT 21µM, TGFb SMAD3 inh inconclusive
O=C(c1ccc(Cl)cc1)N1CCC(C(=O)N2CCN(c3ncccn3)CC2)CC1	none
Cc1c(N=C2N=C(NC(=O)Nc3ccc(Cl)cc3)c3ccccc32)c(=O)n(-c2ccccc2)n1C	TDP1 cell CPT 18µM, TDP1 cell noCPT 23µM, TGFb SMAD3 inh inconclusive
Cc1cc(C)c2oc(-c3ccc(C)c(NC(=O)/C=C/c4ccco4)c3)nc2c1	TDP1 cell CPT inconclusive, TDP1 cell noCPT inconclusive, TGFb SMAD3 inh inconclusive (no result: ASM inhibitor, IL-1B inflam inh)
CNC(=S)N1CCn2cccc2C1c1ccc(F)cc1 (stereo not given)	none
COc1ccc2c(c1)CCc1cc(C(=O)N3CCN(c4ccc(N5CCOCC5)nn4)CC3)sc1-2	TDP1 cell CPT 21µM, TDP1 cell noCPT inconclusive, TGFb SMAD3 inh inconclusive
O=C(NC1CCCc2c1cnn2-c1cc(F)cc(F)c1)c1ccc[n+]([O-])c1 (stereo not given)	none
C=C1C(=O)OC2C1CCC(C)=C1C(=O)C3OC3(C)C12 (stereo not given)	TDP1 cell CPT 0.058µM, HepG2 tox 4.47µM, IL-1B inflam inh -104.5, TDP1 cell noCPT 0.184µM, TGFb SMAD3 inh 4.47µM
O=C(CN1C(=O)S/C(=C\c2ccccc2)C1=O)NC1CCS(=O)(=O)C1 (stereo not given)	none
CCCn1c2ccccc2c2cnn(CC(=O)NCCc3ccc(OCC)cc3)c(=O)c21	TDP1 cell CPT inconclusive, TDP1 cell noCPT 23µM (no result: ASM inhibitor, IL-1B inflam inh)
CCOc1ccccc1Oc1c(C)oc2c(CN3CCN(CCO)CC3)c(O)ccc2c1=O	none
Cc1nc2c(-c3ccc(F)cc3)cnn2c(N)c1-c1ccc(F)cc1	TDP1 cell CPT 21µM, IL-1B inflam inh -67, TDP1 cell noCPT 4.6µM, TGFb SMAD3 inh inconclusive
C=C1C(=O)C23C(O)C1CCC2C12CCCC(C)(COC(C)=O)C1C(O)C3(O)OC2 (stereo not given)	TDP1 cell CPT 1.03µM, HepG2 tox 3.16µM, TDP1 cell noCPT 0.731µM, TGFb SMAD3 inh 2µM
COc1cccc(C2CC(=O)Nc3cc4c(cc32)OCCO4)c1OC(C)C (stereo not given)	TDP1 cell CPT inconclusive, TDP1 cell noCPT inconclusive
CCc1ccc(NC(=O)c2ccc(F)c(S(=O)(=O)N3CCN(c4ccc(OC)cc4)CC3)c2)cc1	TDP1 cell CPT inconclusive, TDP1 cell noCPT inconclusive (no result: ASM inhibitor, IL-1B inflam inh)
COC(=O)c1ccc(C(=O)OC)c(NC(=O)c2cnn3c(C(F)F)cc(-c4ccccc4)nc23)c1	TDP1 cell noCPT inconclusive (no result: ASM inhibitor, IL-1B inflam inh)
Cc1cc(NC(=O)CSCC(=O)Nc2nc3c(C)cccc3s2)no1	none
Cn1nc(C(C)(C)C)cc1C(=O)Sc1cccc(Br)c1	TDP1 cell CPT 3.7µM, IL-1B inflam inh -81, TDP1 cell noCPT 10µM
CCN(CC)CCN(C(=O)c1ccc2c(c1)OCCO2)c1nc2ccc(C)cc2s1	TDP1 cell CPT inconclusive, IL-1B inflam inh -51
CN(C(=O)CN1C(=O)S/C(=C\c2cccc(Cl)c2)C1=O)C1CCS(=O)(=O)C1 (stereo not given)	TDP1 cell CPT inconclusive, TDP1 cell noCPT inconclusive
O=C(N/C(=C\c1cccc([N+](=O)[O-])c1)C(=O)N1CCOCC1)c1ccco1	none
CCOC(=O)Nc1cccc(NC(=O)c2ccccc2F)c1	none
O=C(COC(=O)c1cc([N+](=O)[O-])ccc1N1CCOCC1)Nc1ncc(Cl)cc1Cl	none
COc1ccccc1CNC(=O)CSc1ccc(-c2sc(-c3ccccc3)nc2C)nn1	TDP1 cell CPT inconclusive, TDP1 cell noCPT 18.4µM, TGFb SMAD3 inh inconclusive (no result: ASM inhibitor, IL-1B inflam inh)
Cc1cccc(CNc2ncc(-c3cccc([N+](=O)[O-])c3)n2C)c1	TDP1 cell CPT inconclusive, TDP1 cell noCPT 16µM
CN(C)c1cccc(C(=O)NNC(=O)CSc2ccccc2)c1	none
Cc1c(N(C)S(=O)(=O)c2cc(C(=O)N3CCCC3)ccc2Cl)c(=O)n(-c2ccccc2)n1C	none
COc1ccc(CCNC(=O)c2cc(-c3ccc(C)cc3O)n[nH]2)cc1OC	TDP1 cell CPT inconclusive, TDP1 cell noCPT 21µM
COc1ccc(NC(=O)CSC2=Nc3ccccc3C3=NC(CC(=O)NCc4ccco4)C(=O)N23)cc1 (stereo not given)	none (no result: ASM inhibitor, IL-1B inflam inh)
COCCNc1oc(-c2ccccc2Cl)nc1S(=O)(=O)c1ccc(C)cc1	TDP1 cell CPT inconclusive, IL-1B inflam inh -57.1, TDP1 cell noCPT inconclusive
CC(C)(C)c1ccc(OCCOc2ccc(C(C)(C)C)cc2NC=O)c(NC=O)c1	TDP1 cell CPT 21µM, IL-1B inflam inh inconclusive, TDP1 cell noCPT 21µM, TGFb SMAD3 inh inconclusive
O=C(COc1ccccc1CNC[C@H]1O[C@@H](n2ccc(=O)[nH]c2=O)[C@H](O)[C@@H]1O)N1CCCCC1	none (no result: ASM inhibitor)
COc1ccc(-c2csc(NC(=O)CSCc3c(C)noc3C)n2)cc1OC	TDP1 cell CPT inconclusive, IL-1B inflam inh inconclusive, TDP1 cell noCPT 9.2µM
